In publication PMC9911399, “Two distinct binding modes provide the RNA-binding protein RbFox with extraordinary sequence specificity”:
Positions count from the first letter of the chain named. Whole data set: some 16,000 sequences, median “ka relative to ugcaugu” near 0.096, cut for the highest 2% near 0.35. Many of the other results were omitted from the sample, so the highest values are more common in it than they were.

T1: RBFOX1 RRM RbFoxmut (Fox-RRM*) (Homo sapiens, UniProt Q9NWB1 109-208, R118D;E147R;N151S;E152T)
T1 sequence: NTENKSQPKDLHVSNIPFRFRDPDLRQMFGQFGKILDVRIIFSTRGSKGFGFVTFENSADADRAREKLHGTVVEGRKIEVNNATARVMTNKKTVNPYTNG

B1: GUCCUUU (DNA:RNA)
RNA: GGGAGACCGGAAUUCAGAUUGUCCGUCCUUUUUAAAUCCCGUCGUAGCCACCA
DNA 1: CAATCTGAATTCCGGTCTCCC
DNA 2: TGGTGGCTACGACGGGATT
B2: CGACCAC (DNA:RNA)
RNA: B1 RNA with G25C, U26G, C27A, U29C, U30A, U31C
DNA 1: CAATCTGAATTCCGGTCTCCC
DNA 2: TGGTGGCTACGACGGGATT
B3: AACACUU (DNA:RNA)
RNA: B1 RNA with G25A, U26A, C28A, U29C
DNA 1: CAATCTGAATTCCGGTCTCCC
DNA 2: TGGTGGCTACGACGGGATT
B4: ACAACGA (DNA:RNA)
RNA: GGGAGACCGGAAUUCAGAUUGUCCACAACGAUUAAAUCCCGUCGUAGCCACCA
DNA 1: CAATCTGAATTCCGGTCTCCC
DNA 2: TGGTGGCTACGACGGGATT
B5: GGAGGAU (DNA:RNA)
RNA: B1 RNA with U26G, C27A, C28G, U29G, U30A
DNA 1: CAATCTGAATTCCGGTCTCCC
DNA 2: TGGTGGCTACGACGGGATT
B6: AAUCGAA (DNA:RNA)
RNA: B4 RNA with C26A, A27U, A28C, C29G, G30A
DNA 1: CAATCTGAATTCCGGTCTCCC
DNA 2: TGGTGGCTACGACGGGATT
B7: ACCAGCC (DNA:RNA)
RNA: B4 RNA with A27C, C29G, G30C, A31C
DNA 1: CAATCTGAATTCCGGTCTCCC
DNA 2: TGGTGGCTACGACGGGATT
B8: GCCUUGG (DNA:RNA)
RNA: B1 RNA with U26C, C28U, U30G, U31G
DNA 1: CAATCTGAATTCCGGTCTCCC
DNA 2: TGGTGGCTACGACGGGATT
B9: CGCCUUG (DNA:RNA)
RNA: B1 RNA with G25C, U26G, U31G
DNA 1: CAATCTGAATTCCGGTCTCCC
DNA 2: TGGTGGCTACGACGGGATT
B10: AGCAGCC (DNA:RNA)
RNA: B4 RNA with C26G, A27C, C29G, G30C, A31C
DNA 1: CAATCTGAATTCCGGTCTCCC
DNA 2: TGGTGGCTACGACGGGATT
B11: GCCCGCC (DNA:RNA)
RNA: B1 RNA with U26C, U29G, U30C, U31C
DNA 1: CAATCTGAATTCCGGTCTCCC
DNA 2: TGGTGGCTACGACGGGATT
B12: GUCCGCC (DNA:RNA)
RNA: B1 RNA with U29G, U30C, U31C
DNA 1: CAATCTGAATTCCGGTCTCCC
DNA 2: TGGTGGCTACGACGGGATT
B13: AGCCUUG (DNA:RNA)
RNA: B1 RNA with G25A, U26G, U31G
DNA 1: CAATCTGAATTCCGGTCTCCC
DNA 2: TGGTGGCTACGACGGGATT
B14: CGCCGCC (DNA:RNA)
RNA: B1 RNA with G25C, U26G, U29G, U30C, U31C
DNA 1: CAATCTGAATTCCGGTCTCCC
DNA 2: TGGTGGCTACGACGGGATT
B15: GCCAGCC (DNA:RNA)
RNA: B4 RNA with A25G, A27C, C29G, G30C, A31C
DNA 1: CAATCTGAATTCCGGTCTCCC
DNA 2: TGGTGGCTACGACGGGATT
B16: GCUCUGU (DNA:RNA)
RNA: B1 RNA with U26C, C27U, U30G
DNA 1: CAATCTGAATTCCGGTCTCCC
DNA 2: TGGTGGCTACGACGGGATT
B17: ACCACUU (DNA:RNA)
RNA: B4 RNA with A27C, G30U, A31U
DNA 1: CAATCTGAATTCCGGTCTCCC
DNA 2: TGGTGGCTACGACGGGATT
B18: GCUCAUC (DNA:RNA)
RNA: B1 RNA with U26C, C27U, U29A, U31C
DNA 1: CAATCTGAATTCCGGTCTCCC
DNA 2: TGGTGGCTACGACGGGATT
B19: UUAAUGA (DNA:RNA)
RNA: B4 RNA with A25U, C26U, C29U
DNA 1: CAATCTGAATTCCGGTCTCCC
DNA 2: TGGTGGCTACGACGGGATT
B20: CUGGUAA (DNA:RNA)
RNA: B1 RNA with G25C, C27G, C28G, U30A, U31A
DNA 1: CAATCTGAATTCCGGTCTCCC
DNA 2: TGGTGGCTACGACGGGATT
B21: AAGAUCU (DNA:RNA)
RNA: B4 RNA with C26A, A27G, C29U, G30C, A31U
DNA 1: CAATCTGAATTCCGGTCTCCC
DNA 2: TGGTGGCTACGACGGGATT
B22: AAAUCAC (DNA:RNA)
RNA: B4 RNA with C26A, A28U, G30A, A31C
DNA 1: CAATCTGAATTCCGGTCTCCC
DNA 2: TGGTGGCTACGACGGGATT
B23: GCGUCGU (DNA:RNA)
RNA: B4 RNA with A25G, A27G, A28U, A31U
DNA 1: CAATCTGAATTCCGGTCTCCC
DNA 2: TGGTGGCTACGACGGGATT
B24: UUAUGCG (DNA:RNA)
RNA: B4 RNA with A25U, C26U, A28U, C29G, G30C, A31G
DNA 1: CAATCTGAATTCCGGTCTCCC
DNA 2: TGGTGGCTACGACGGGATT
B25: GUAUGUC (DNA:RNA)
RNA: B1 RNA with C27A, C28U, U29G, U31C
DNA 1: CAATCTGAATTCCGGTCTCCC
DNA 2: TGGTGGCTACGACGGGATT
B26: GUAUGCG (DNA:RNA)
RNA: B1 RNA with C27A, C28U, U29G, U30C, U31G
DNA 1: CAATCTGAATTCCGGTCTCCC
DNA 2: TGGTGGCTACGACGGGATT
B27: CGCGUCG (DNA:RNA)
RNA: B1 RNA with G25C, U26G, C28G, U30C, U31G
DNA 1: CAATCTGAATTCCGGTCTCCC
DNA 2: TGGTGGCTACGACGGGATT
B28: GUAUGCC (DNA:RNA)
RNA: B1 RNA with C27A, C28U, U29G, U30C, U31C
DNA 1: CAATCTGAATTCCGGTCTCCC
DNA 2: TGGTGGCTACGACGGGATT
B29: GCGUAUG (DNA:RNA)
RNA: B1 RNA with U26C, C27G, C28U, U29A, U31G
DNA 1: CAATCTGAATTCCGGTCTCCC
DNA 2: TGGTGGCTACGACGGGATT
B30: GCGUCCG (DNA:RNA)
RNA: B4 RNA with A25G, A27G, A28U, G30C, A31G
DNA 1: CAATCTGAATTCCGGTCTCCC
DNA 2: TGGTGGCTACGACGGGATT
B31: GCGUUUG (DNA:RNA)
RNA: B1 RNA with U26C, C27G, C28U, U31G
DNA 1: CAATCTGAATTCCGGTCTCCC
DNA 2: TGGTGGCTACGACGGGATT

What follows are binders tested against T1, RBFOX1 RRM RbFoxmut (Fox-RRM*) (assay: EMSA; HiTS-Eq, 1 nM pool, 10 min; buffer printed only for the single-RNA assays: 10 mM Tris pH 7.5, 150 mM NaCl, 3.4 mM EDTA, 0.001% NP-40, 30 C). Conditions: tags: His6 N-terminal (pET28a); label: 5' 32P.
How it was run: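 A pool of RNA with 7 randomized nucleotides, 5′-radiolabelled and with DNA-annealed flanks, was equilibrated at 1 nM for 10 min in 50 µL with purified RbFox RRM, wild type or mutant, across increasing protein concentrations. Free RNA was separated by 8% native PAGE, excised, reverse-transcribed, barcoded by PCR and sequenced. Relative association constants were obtained from read-count changes of each RNA species versus the control reaction and normalised to the cognate motif.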
In the case of B1, the binding signal is reported as 0.081 KA relative to UGCAUGU. With B2 the binding signal was 0.0643 KA relative to UGCAUGU. B3 was tested, and the binding signal was 0.0596 KA relative to UGCAUGU. In the case of B4, the binding signal is reported as 0.0863 KA relative to UGCAUGU. B5 was tested, and the binding signal was 0.0724 KA relative to UGCAUGU. For B6, the binding signal was 0.081 KA relative to UGCAUGU. With B7 the binding signal was 0.0795 KA relative to UGCAUGU. B8 was tested, and the binding signal was 0.501 KA relative to UGCAUGU. For B9, the binding signal was 0.978 KA relative to UGCAUGU. With B10 the binding signal was 0.0801 KA relative to UGCAUGU. With B11 the binding signal was 0.0938 KA relative to UGCAUGU. For B12, the binding signal was 0.105 KA relative to UGCAUGU. B13 was tested, and the binding signal was 0.576 KA relative to UGCAUGU. For B14, the binding signal was 0.13 KA relative to UGCAUGU. With B15 the binding signal was 0.075 KA relative to UGCAUGU. For B16, the binding signal was 0.102 KA relative to UGCAUGU. For B17, the binding signal was 0.0717 KA relative to UGCAUGU. In the case of B18, the binding signal is reported as 0.06 KA relative to UGCAUGU. For B19, the binding signal was 0.0717 KA relative to UGCAUGU. In the case of B20, the binding signal is reported as 0.121 KA relative to UGCAUGU. For B21, the binding signal was 0.0643 KA relative to UGCAUGU. With B22 the binding signal was 0.0617 KA relative to UGCAUGU. For B23, the binding signal was 0.129 KA relative to UGCAUGU. B24 was tested, and the binding signal was 0.13 KA relative to UGCAUGU. For B25, the binding signal was 0.334 KA relative to UGCAUGU. In the case of B26, the binding signal is reported as 0.468 KA relative to UGCAUGU. In the case of B27, the binding signal is reported as 0.101 KA relative to UGCAUGU. With B28 the binding signal was 0.278 KA relative to UGCAUGU. For B29, the binding signal was 0.876 KA relative to UGCAUGU. In the case of B30, the binding signal is reported as 0.135 KA relative to UGCAUGU. B31 was tested, and the binding signal was 0.403 KA relative to UGCAUGU.
